Rows were chosen to be rich in hits. Some 9% of all compounds tested hit in one or more screens of this group.
PLK1 PBD inh: blocks phosphopeptide binding to human PLK1 polo-box domain | Potency, µM, most hits filed as inhibitors | 360,000 compounds, 2.8% hits | P53350 | Plk1 PBD binding of FITC phosphopeptide, fluorescence polarization | AID 720504; note: series mostly up to about 57 µM; nearly all actives have a fitted effect of over 65% in size
JMJD2A Tudor inh: blocks the human JMJD2A Tudor domain; O75164; AlphaScreen JMJD2A-Tudor / H3K4me3 peptide binding; Potency, µM (titrated, usually from 114 µM), usual class: inhibitors; 390,000 compounds, 4.4% hits; note: nearly all actives have a fitted effect of over 50% in size
ALOX12 inh: inhibitors of human 12S-lipoxygenase ALOX12. P18054. purified 12hLO, xylenol orange hydroperoxide absorbance. Potency, µM (titrated, usually from 108 µM), most hits filed as inhibitors. 580,000 compounds, 1.1% hits. AID 1671190
Target sequence (P18054 whole entry, looked up): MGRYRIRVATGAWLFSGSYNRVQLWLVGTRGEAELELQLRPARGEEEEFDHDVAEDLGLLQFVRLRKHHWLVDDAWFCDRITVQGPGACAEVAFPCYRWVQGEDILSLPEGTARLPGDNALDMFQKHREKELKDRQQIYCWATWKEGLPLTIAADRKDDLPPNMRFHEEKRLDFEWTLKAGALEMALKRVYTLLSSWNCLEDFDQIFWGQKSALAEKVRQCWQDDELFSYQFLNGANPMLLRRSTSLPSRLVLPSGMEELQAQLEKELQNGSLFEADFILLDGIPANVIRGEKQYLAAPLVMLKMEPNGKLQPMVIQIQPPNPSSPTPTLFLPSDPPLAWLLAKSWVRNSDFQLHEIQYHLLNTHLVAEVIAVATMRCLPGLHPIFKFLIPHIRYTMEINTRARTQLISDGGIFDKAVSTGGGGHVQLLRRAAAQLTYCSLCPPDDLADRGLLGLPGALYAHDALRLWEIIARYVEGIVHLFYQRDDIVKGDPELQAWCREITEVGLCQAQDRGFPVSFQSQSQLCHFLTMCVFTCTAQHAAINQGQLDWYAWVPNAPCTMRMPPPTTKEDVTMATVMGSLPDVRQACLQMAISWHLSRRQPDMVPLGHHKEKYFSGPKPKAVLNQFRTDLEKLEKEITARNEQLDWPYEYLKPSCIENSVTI
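Purified human 12hLO at 150 nM in 25 mM Hepes, 0.01% Triton X-100, pH 7.0, preincubated 15 min at room temperature with compound. Reaction started with 40 uM arachidonic acid, 30 min at room temperature. Hydroperoxide measured by Fe-xylenol orange, 573/405 nm absorbance ratio.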
BAZ2B inh: inhibitors of human BAZ2B bromodomain | Q9UIF8 | AlphaScreen BAZ2B-H3K14Ac peptide displacement | 360,000 compounds, 4.4% hits | Potency, µM (titrated, usually from 114 µM), actives largely listed as inhibitors; note: nearly all actives have a fitted effect of over 60% in size
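Protein-peptide AlphaScreen: BAZ2B 50 nM, b-H3K14Ac 50 nM, 1x PBS pH 7.4 + 0.01% Tween-20. Preincubation 30 min RT; cpd 30 min RT (top 110 uM); beads 20 min RT, light-protected.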
HP1b chromo inh: HP1-beta chromodomain-methylated histone interaction inhibition; AID 540317; 390,000 compounds, 0.56% hits; AlphaScreen HP1-beta / biotin-H3K9me3 peptide binding; P83916; Potency, µM (highest dose often 114 µM), usual class: inhibitors; note: nearly all actives have a fitted effect of over 70% in size
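HP1-beta protein (50 nM final) preincubated 30 min at room temperature with biotinylated H3(1-18)K9me3 peptide (50 nM) in PBS pH 7.4, 0.01% Tween-20, then compound added for 30 min. AlphaScreen streptavidin donor/nickel chelate acceptor beads (10 ug/mL final), 30 min dark, luminescence read.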
G9a block: blocks human histone lysine methyltransferase G9a; G9a H3K9 monomethylation, AlphaScreen, 2 h; Potency, µM (doses to about 102 µM), actives largely listed as inhibitors; 350,000 compounds, 8.8% hits; note: nearly all actives have a fitted effect of over 75% in size
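AlphaScreen read-out: biotin-H3K9 peptide (500 nM) methylation by 20 nM enzyme with 20 uM SAM, 2 h at room temperature after 15 min compound preincubation; anti-monomethyl H3K9 antibody plus donor/acceptor beads, 10 min dark.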
Hits are given with their value; i = inactive; ? = inconclusive; nt = not tested or not shown; ! = repeats disagree; [ ] = another dose, or the depositor's remark. Calls come from the whole dose curve; as a rule, active = well fitted curve in the direction sought with a large enough effect; inconclusive = small, poorly fitted or top-dose-only effect, or another doubt; inactive = no such curve, though single readings can be large; an effect the other way counts as inactive or inconclusive.

SMILES	PLK1 PBD inh	JMJD2A Tudor inh	ALOX12 inh	BAZ2B inh	HP1b chromo inh	G9a block
Cc1oc2c(c1C(=O)O)C(=O)c1ccccc1C2=O	i	i	i	i	i	10µM
CCOC(=O)c1c(C)[n+]([O-])c2ccc3c(non3O)c12	i	i	i	?	i	?
CC(/C=C/c1ccccc1)=N\Nc1ccccc1[N+](=O)[O-]	i	10µM	i	2.2µM	4µM	0.89µM
O=C(Cc1ccccc1)n1nc(-c2ccco2)nc1SCc1ccccc1	i	89.1µM	?	i	i	i[12.7 µM]
COc1ccc(NS(=O)(=O)c2cc(NC(=O)c3ccccn3)ccc2OC)cc1Br	i	i	i	nt	i	nt
Cn1c(SCC(=O)NNC(=O)Cc2ccccc2)nc2ccccc2c1=O	3.4µM	22µM	i	i	i	i
CN1/C(=C\C(=O)COC(=O)c2ccc(O)c(O)c2)C(C)(C)c2ccccc21	i	?	10µM	nt	i	?
CCN(Cc1nccn1C)C(=O)c1ccc(N2CCN3CCCC3C2)nc1 (stereo unspecified)	nt	nt	i	nt	nt	nt
CN1CCc2cccc3c2C1Cc1ccc(O)c(O)c1-3 (stereo unspecified)	i	39.8µM	?	?	?	1.89µM!
CCC1CN(CCNC(=O)c2cccc3nccnc23)Cc2cc(OC)ccc2O1 (stereo unspecified)	nt	nt	i	nt	nt	nt
COc1ccc(NC(=O)CCNS(=O)(=O)c2ccc(C)c(C)c2)cc1OC	i	i	i	i	i	i
COc1ccccc1NC(=S)NNC(=O)c1nn(C)c(C)c1Br	i	i	i	i	i	11.2µM
CCC1CCCCN1Cc1ccc(OC)c(C)c1C (stereo unspecified)	i	i	?	?	i	25µM
O=S(=O)(c1cccc(-c2csc(-c3ccccc3)n2)c1)N1CCOCC1	i	i	i	i	i	i
Cc1nnc(SCC(=O)c2ccc([N+](=O)[O-])cc2)s1	i	i	i	i	i	i
O=C(CSC(=O)c1ccccc1)Nc1ccccc1F	3.36µM	i	?	nt	?	nt
Cc1ccc(C2Cn3nnc(-c4nc(-c5cccc(Br)c5)no4)c3CO2)c(C)c1 (stereo unspecified)	nt	nt	i	nt	nt	nt
CCOC(=O)CN1CC23C=CC(O2)C(C(=O)NC2CCCC2)C3C1=O (stereo unspecified)	i	i	i	i	i	45µM
CCc1ccc(-c2cc(N)n(-c3ccccc3)n2)cc1	i	?	i	nt	?	45µM
O=C(NCc1ccccc1Cl)c1ccc2c(O)c(S(=O)(=O)c3ccccc3)c(=O)[nH]c2c1	nt	i	i	?	i	?
COc1cc2c(cc1OC)C(c1ccc(N(C)C)cc1)CC(=O)N2 (stereo unspecified)	i	?	i	?	i	?
CCc1cccc(NC(=O)C2CCCC2)c1	i	i	i	i	i	i
CCOc1ccc2nc(SCC(=O)c3ccc(Cl)s3)sc2c1	i	i	i	i	i	?
CNC(=O)c1c(N)sc2c1CCCCC2	nt	nt	nt	i	nt	10µM
O=C(NCc1cccnc1)c1cc2ccccc2oc1=O	?	i	i	i	i	50.1µM
SMILES	PLK1 PBD inh	JMJD2A Tudor inh	ALOX12 inh	BAZ2B inh	HP1b chromo inh	G9a block
CCCCN=C1SC(C(=O)Nc2sc3c(c2C(=O)OC)CCC3)C(N)=C1C(=O)N1CCOCC1 (stereo unspecified)	i	i	i	nt	i	nt
CC(C)c1ccc(NC(=O)CNCC(c2ccccc2)N(C)C)cc1 (stereo unspecified)	i	45µM	i	?	i	35µM
O=C(CCC(=O)c1cccs1)Nc1ncccc1O	i	?	i	56µM	i	?
COc1cccc(NC(=O)CCc2nc(-c3ccccc3F)no2)c1	i	i	i	i	i	i
Fc1ccc(OCCCn2ccnc2)cc1	i	45µM	?	?	?	40µM
Cc1ccc(C(=O)NC(=S)N2CC(C)OC(C)C2)cc1[N+](=O)[O-] (stereo unspecified)	i	i	i	i	i	40µM
Cc1cc(/C=C\c2nc(O)c([N+](=O)[O-])c(=O)[nH]2)c(C)n1-c1ccccc1	i	56µM	?	45µM	?	50µM
CC(=O)[C@H]1CC[C@H]2C3CC=C4C[C@@H](O)CC[C@]4(C)C3CC[C@]12C (stereo partly specified)	nt	nt	i	nt	nt	i

Bioassay records deposited in PubChem BioAssay by National Center for Advancing Translational Sciences (NCATS).
